High-throughput results from PubChem.
In the library only some 6.5% were active in any assay of this set; here they are far more common.
VACV Venus inh: vaccinia inhibition (Venus reporter) | Vaccinia virus Venus reporter expression, fluorescence | Potency, µM (top dose mostly 36.5 µM), inactives show top-dose activity change, negative = inhibition, hits mostly inhibitors | actives 0.46% (n = 330,000) | AID 720580; calls by dose curve; tested in A549 cells; note: potency is the fitted concentration of half-maximal effect; nearly all actives have a fitted effect of over 30% in size
FMDV inh: blocks foot and mouth disease virus. Potency, µM (highest dose often 57.9 µM), without a hit: at the highest dose activity change, negative = inhibition, most hits filed as inhibitors. AID 1159524. FMDV antiviral cell-based qHTS. actives 1.2% (n = 410,000); calls by dose curve; tested in HEK293T cells; note: read-out not given here; potency is the fitted concentration of half-maximal effect; nearly all actives have a fitted effect of over 45% in size
LASV entry inh: inhibitors of Lassa virus binding or cell entry | Lassa virus pseudotype entry inhibition, cell reporter | Potency, µM (top dose mostly 37.9 µM), inactives show top-dose activity change, negative = inhibition, hits mostly inhibitors | actives 1.2% (n = 300,000); calls by dose curve; tested in HEK293 cells; note: potency is the fitted concentration of half-maximal effect; nearly all actives have a fitted effect of over 50% in size
HCMV inh: inhibitors of human cytomegalovirus; activity change, negative = inhibition, % at 57.5 µM; HFF cells, HCMV-luciferase reporter, 72 h; stronger effect = lower value; actives 4.5% (n = 410,000); in the data active = activity change below about -60%; inconclusive = no clear call, values can overlap the other calls; inactive = above about -39%
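Luciferase read-out from HCMV-luciferase-infected HFFs (MOI 1 PFU/cell) 72 h post infection at 37C; compounds added after 16 h cell attachment; activity normalized between buffer-only basal and Salinomycin (10uM) inhibitor controls.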
Marburg entry inh: inhibitors of Marburg virus binding or cell entry; AID 540276; Potency, µM (top dose mostly 37.8 µM), for the others: at the top dose activity change, negative = inhibition, actives largely listed as inhibitors; Marburg virus pseudotyped entry inhibition, cell reporter; actives 1.8% (n = 300,000); calls by dose curve; tested in HEK293 cells; note: potency is the fitted concentration of half-maximal effect
VACV mCherry inh: inhibitors of vaccinia virus infection (mCherry reporter signal) | Vaccinia virus mCherry reporter infection, fluorescence | Potency, µM (top dose mostly 36.5 µM), for the others: at the top dose activity change, negative = inhibition, usual class: inhibitors | actives 0.63% (n = 310,000); calls by dose curve; tested in A549 cells; note: potency is the fitted concentration of half-maximal effect; nearly all actives have a fitted effect of over 35% in size
* = called active by the depositor; i = inactive; ? = inconclusive; · = not tested or not shown; [ ] = remark or other dose. % is set by controls: 0 for no effect and ±100 for the full control effect.

SMILES | VACV Venus inh | FMDV inh | LASV entry inh | HCMV inh | Marburg entry inh | VACV mCherry inh
CCOc1ccc(S(=O)(=O)N2CCN(Cc3ccco3)CC2)cc1 | -9% | -7% | 14% | 9 | 16% | -18%
CC(C)(C)c1ccc(S(=O)(=O)N2CCN(C(=O)C3CCC3)CC2)cc1 | -13% | ? | ? | -20 | 4.5µM* | i
CC(C)C[C@@H](CN1CCCC1CN1C(=S)NC[C@@H]1Cc1ccccc1)N1C[C@H](Cc2ccc(O)cc2)N(CC2CCCCC2)C1=S (stereo partly drawn) | -8% | -24% | · | -73* | · | 8%
COC(=O)[C@@H]1CC(=O)N[C@@H]1c1ccc(OC(C)C)c(OC)c1 | · | · | · | -17 | · | ·
CC(C)C1=C2OC(N)=C(C#N)C(C#N)=C2[C@H](C)CC1 | · | · | · | · | -1% | ·
COc1ccc(CC(N)c2csc(NC(=O)Nc3ccc(F)cc3)n2)cc1 (stereo not drawn) | -13% | -33% | · | -10 | · | -26%
C=C(C#CCCO)CCN1C=C(C(=O)OCC)C(c2ccccc2)NC1=O (stereo not drawn) | · | · | ? | · | 2%[14.2 µM] | ·
Cn1c(CN2CCCCC2)nc2cc(NC(=O)c3ccc(F)cc3)ccc21 | · | ? | ? | -62* | ? | ·
COc1ccc2[nH]c(C(O)C(O)c3nc4c(OC)c(OC)ccc4[nH]3)nc2c1OC (stereo not drawn) | -20% | · | · | · | · | -4%
Cc1c(O)cnc2nn(-c3ccccc3)c(=N)n12 | 2% | -8% | · | -16 | · | i
Cc1nnsc1SCC(=O)O | -13% | 12% | -6% | -99* | 13% | -15%
O=C(Nc1cc(Cl)cc(Cl)c1)c1ccc(F)c(S(=O)(=O)N2CCN(c3ccccc3F)CC2)c1 | -17% | -20% | -14%[46.1 µM] | -20 | · | -16%
COc1ccc(-c2noc(CC(=O)N(C)c3cccc(C)c3)n2)cc1 | -7% | -26% | -15%[46.1 µM] | -13 | · | -14%
C#CCCCO/N=C1/C[C@@H](O)[C@@H](O)[C@@H]2[C@@H]3C(=O)N(C4CCCCC4)C(=O)[C@H]3CC[C@@H]12 | · | · | · | · | 43%[14.2 µM] | ·
O=C(Nc1cccn(Cc2c(Cl)cccc2Cl)c1=O)c1ccc(Cl)cc1Cl | · | ? | -26% | -97* | -28% | ·
O=c1oc2ccccc2n1CSC1=NCCS1 | ? | 0% | ? | -62* | -19% | ·
O=C(CC[C@H]1O[C@@H](n2ccc(=O)[nH]c2=O)[C@H](O)[C@@H]1O)NCc1ccco1 | 10% | -23% | · | 44 | · | 6%
O=C(c1cccc([N+](=O)[O-])c1)N1CCN(c2ncccn2)CC1 | · | 6% | · | -28 | · | ·
COc1cccc(/C=N/NC(=O)c2ccncc2)c1OC(=O)c1ccc(Br)cc1 | -29% | -15% | ? | · | ? | 4.5µM*
Cc1cc([N+](=O)[O-])ccc1NC(=O)C[n+]1ccc(N(C)C)cc1 | -12% | -12% | -14% | -100* | -23%[46.1 µM] | -3%
CSC(=N)N | · | -7% | 7% | · | ? | ·
CCOC(=O)[C@]12CCC=C1N(Cc1ccccc1)C(=O)[C@H](CC(=O)NCc1cccc(C(F)(F)F)c1)C2 | -20% | -12% | · | -97* | · | 6%
CC(C)C1CC(CCN)(Cc2ccccc2)CCO1 (stereo not drawn) | -17% | -9% | 0%[46.1 µM] | ? | 15µM* | -9%
Cc1cccc(CN2CCc3nnc(C(C)NC(=O)C4CCOCC4)n3CC2)c1 (stereo not drawn) | -6% | -18% | · | · | · | -9%
Cc1ccc(C)c(OCC(O)CN2CCN(CCN3C(=O)c4cccc5cccc(c45)C3=O)CC2)c1 (stereo not drawn) | ? | 25µM* | ? | -84* | ? | ?
Cc1ccc(-n2c(-c3ccc(Cl)cc3)c[n+]3c2CCC3)cc1 | · | ? | · | -91* | · | ·
CCOc1ccccc1CNC(=O)C1CCCN(c2nnc(C)c3c(C)n(-c4ccccc4)nc23)C1 (stereo not drawn) | ? | 5% | 1%[46.1 µM] | -107* | · | ?
Cc1ccccc1NS(=O)(=O)c1cc(C(=O)NCCSC2CCCCC2)ccc1C | -13% | · | 8.2µM* | ? | ? | -17%
